76 molecules from PubChem BioAssay AID493248 (Broad Institute, 2011) can be followed below.

Each structure is given as a SMILES string. The campaign covered roughly 2,300 compounds. About 1,400 (61%) were called active. Inconclusive results (about 7%) are left out. The rule behind the calls is not given here. The set was probably picked from earlier hits. Not all results are given here. Measured potencies and affinities stand elsewhere.

Chain of FAD-linked sulfhydryl oxidase ALR (Homo sapiens) (P55789 whole entry, looked up): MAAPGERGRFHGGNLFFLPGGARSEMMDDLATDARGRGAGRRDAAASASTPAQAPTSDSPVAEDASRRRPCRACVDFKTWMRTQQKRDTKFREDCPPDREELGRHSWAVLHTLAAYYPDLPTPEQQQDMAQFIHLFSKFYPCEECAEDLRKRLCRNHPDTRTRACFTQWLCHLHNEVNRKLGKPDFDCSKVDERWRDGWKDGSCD

This assay concerns the target FAD-linked sulfhydryl oxidase ALR (Homo sapiens) (UniProt P55789). Briefly: ALR-catalysed DTT oxidation blockers – biochemical, H2O2 detection, luminescence, cherry-pick, dose response (AID 493248). As to conditions: purified ALR, H2O2 HRP-luminol luminescence; at 10 µM (top of the series).
For the molecule `Cc1cc(C(=O)NC2CCCc3c2cnn3-c2ccc(C)c(C)c2)no1` (stereo unspecified), the activity change, negative = inhibition is -8.68%.
Regarding `O=c1[nH]c(/C=C\c2ccccc2F)nc(O)c1[N+](=O)[O-]`, the activity change, negative = inhibition is -17.7%.
Turning to `O=C(CNS(=O)(=O)c1ccccc1)N/N=C/c1ccc(O)cc1`, the activity change, negative = inhibition is -113%.
Take `Cc1nc2cccc(C(=O)Oc3ccc([N+](=O)[O-])cc3)c2o1`: the activity change, negative = inhibition was -34.6%.
As for `CC1CC(C)CN(C(=O)c2ccc(-c3ccc([N+](=O)[O-])cc3)o2)C1` (stereo unspecified), the activity change, negative = inhibition is -37.5%.
Turning to `O=C(NCc1cccs1)C1CCN(S(=O)(=O)c2cccc3cccnc23)CC1`, the activity change, negative = inhibition came to 3.4%.
In the case of `CCN(CCNC(=O)CN(C)S(=O)(=O)c1cccc2nsnc12)c1ccccc1`, the activity change, negative = inhibition was -59.9%.
Regarding `CCCCN(CCCC)c1ccc(C(=O)c2ccccc2C(=O)O)c(O)c1`, the activity change, negative = inhibition is -56.2%.
Next, `CC/C(=N\NC(=O)CCC(=O)NCc1ccccc1)c1ccc(O)cc1`: -98.7%; `Cc1ccc(N=c2oc3cc(O)ccc3cc2C(N)=O)cc1`: -84.9%.
Under `Cc1nn(C)c(C)c1Sc1ccccc1N` stands -14.3%.
On to `Cc1nc(N2CCN(c3ccccc3)CC2)[nH]c(=O)c1C`, for which the activity change, negative = inhibition was -42.3%.
Under `Nc1ccc2oc(=O)c(-c3ccccc3)cc2c1` stands -86.7%.
Turning to `Cc1ccc(N2CCN(C(=O)N3CCCC3)CC2)cc1C`, the activity change, negative = inhibition is -10.1%.
Take `Cn1ccnc1SCc1cccc([N+](=O)[O-])c1`: the activity change, negative = inhibition worked out at 7.58%.
Next, `COc1cccc(CNc2nc3ccccc3n2CCN2CCCCC2)c1OC`: -11.4%; `COc1cc(/C=C2\SC(=S)N(NC(C)=O)C2=O)ccc1OC(=O)c1ccco1`: -26.5%; `CSc1cccc(NC(=O)c2ccco2)c1`: -98.6%.
Next, `COc1ccc(S(=O)(=O)N2Cc3ccccc3CC2C(=O)Nc2ccc(O)cc2)cc1OC` (stereo unspecified): 349%; `Cc1cc(NC(=O)c2ccco2)sc1C`: -98.7%; `COc1ccc(SCCc2ccncc2)cc1`: -20.1%.
As to `O=C(C1CCC1)N1CCN(c2ccc(Cl)cc2)CC1`, the activity change, negative = inhibition is -43.9%.
Next, `CCCC(=O)N1c2ccc(-c3csc(N)n3)cc2CC1C` (stereo unspecified): -16.4%; `Cc1cc(N/N=C/c2ccco2)c2ccccc2n1`: -3.59%.
Turning to `Cc1cc(N/N=C/c2ccccc2F)c2ccccc2n1`, the activity change, negative = inhibition is -22.6%.
Consider `CC(=O)N1CCN=C1SCc1ccc(Cl)cc1`, for which the activity change, negative = inhibition was -8.99%.
As for `O=C(Cn1cnc2ccccc21)N/N=C/c1ccccn1`, the activity change, negative = inhibition came to 0.505%.
Turning to `S=c1[nH]ncn1/N=C/c1ccccc1`, the activity change, negative = inhibition is -73%.
Under `COc1ccc(NC(=O)Nc2ccc3nccnc3c2)cc1` stands 105%.
Next, `Cc1oc(C(=O)Nc2ccc(C(=O)O)cc2)cc1COc1ccccc1`: -25.3%; `Cc1ccc(N(C(=O)c2ccc(Br)o2)C2C=CS(=O)(=O)C2)cc1` (stereo unspecified): -13.3%; `CC1=C(C)CS(=O)N(S(=O)(=O)c2ccccc2)C1` (stereo unspecified): -41.8%.
As for `O=C(NCCN1CCN(c2ccccc2)CC1)c1cccc(Cl)c1`, the activity change, negative = inhibition is -76.5%.
On to `O=C(Cc1c(C(=O)O)[nH]c2ccccc12)NCCN1CCN(c2cccc(Cl)c2)CC1`, for which the activity change, negative = inhibition is -54.4%.
As to `CC(C)CN(CC(C)C)c1nnc(N)s1`, the activity change, negative = inhibition was 16.8%.
For the molecule `O=C(Nc1nc2ccc(S(=O)(=O)N3CCCCC3)cc2s1)c1ccncc1`, the activity change, negative = inhibition was -6.5%.
Next, `Cc1cccc(-c2n[nH]c(=S)n2/N=C/C=C/c2ccco2)c1`: -98%; `COc1c(/C=N/Nc2ccc(C(=O)O)cc2)c(CCN(C)C(C)=O)cc2c1OCO2`: -95.6%; `CC1CN(c2ccccc2)NC1=O` (stereo unspecified): 23.1%.
As for `O=C(NCc1cccs1)c1nc2c(nnn2Cc2ccccc2Cl)c(=O)[nH]1`, the activity change, negative = inhibition is -7.82%.
Turning to `Cc1n[nH]c(C)c1Sc1ccccc1N`, the activity change, negative = inhibition came out at 54.6%.
Under `COc1cc(OC)cc(-c2cn[nH]c2N)c1` stands -60.4%; under `Cc1ccc(N=Nc2c(N)[nH]n3c(=O)cc(C)nc23)cc1`, -55.4%.
`Cc1nc(NS(=O)(=O)c2ccccc2C)c2c3c(sc2n1)CCC3`: the activity change, negative = inhibition is -0.709%.
With `CC1CCc2c(sc(NC(=O)c3ccccc3C(=O)O)c2C#N)C1` (stereo unspecified), the activity change, negative = inhibition is -85.9%.
Next, `CCCCNc1cc(NC(C)=O)cc2cc(OC)c(OC)cc12`: -66.6%; `COc1cccc(NC(=O)c2cc(OC)c(OC)c(OC)c2Br)c1`: 4.6%; `O=S(=O)(Nc1ncnc2sc3c(c12)CCC3)c1cc(F)ccc1F`: 5.9%.
Next, `CCC1(C)OC(=O)NN(c2ccc(C)cc2)C1(C)O` (stereo unspecified): -35.5%.
Under `COc1ccc(-c2cc(C(=O)NN)[nH]n2)cc1OC` stands -15.4%; under `Cc1ccc(O)c(-c2cc(C(=O)NCc3ccncc3)[nH]n2)c1`, -50.3%; under `Cn1nnc2c[n+](CC(=O)c3ccc(Cl)cc3)cc(Br)c21`, -31%.
For the molecule `O=C(Nc1ccccc1F)c1ccc(Cn2cc(Cl)cn2)cc1`, the activity change, negative = inhibition was -100%.
`Cc1ccc(-n2c([C@@H]3C[C@H]3c3ccccc3)n[nH]c2=S)cc1`: the activity change, negative = inhibition was -34.6%.
Next, `COc1ccc(-c2n[nH]c(=S)n2-c2ccc(C)cc2)cc1OC`: 3.4%; `Cc1cccc(-n2c(-c3ccncc3)n[nH]c2=S)c1`: -2.76%; `Cc1cc(-c2n[nH]c(=S)n2-c2ccc(C)c(C)c2)no1`: -43%.
Next, `O=C(Cn1cc(C(F)(F)F)ccc1=O)N/N=C/c1ccc(O)cc1`: 174%.
As to `COc1cc(/C=N/Nc2ccc(C(F)(F)F)cn2)ccc1O`, the activity change, negative = inhibition was -15%.
On to `COC(=O)Cc1c(C)c2ccc(OC(=O)c3ccccc3)cc2oc1=O`, for which the activity change, negative = inhibition amounted to 31.5%.
Regarding `CCCN(Cc1ccc(N(CC)CC)cc1)CC1CC1`, the activity change, negative = inhibition is -0.019%.
Under `CN(CC(=O)NC1CCCCC1)S(=O)(=O)c1cccc2cccnc12` stands 5.38%.
Next, `O=C(Cc1ccccc1)Nc1ccc(C(=O)Nc2ccccc2C(=O)O)cc1`: 5.48%.
Under `O=S(=O)(NCCCN1CCN(c2ccccc2F)CC1)c1cccc2cccnc12` stands 20.3%.
As for `O=C(O)c1cccc(NC(=O)c2cccc(S(=O)(=O)Nc3cccc([N+](=O)[O-])c3)c2)c1`, the activity change, negative = inhibition was -2.25%.
Under `CNCc1ccccc1Sc1ccc(O)c(O)c1` stands -78.5%; under `CC(=O)c1c(C)oc(C)c1CSCc1ccc(C(=O)O)o1`, 16.7%; under `CC(C)NC(=O)c1ccc(CSCc2ccccc2Cl)o1`, -4.45%.
Under `Cc1cc(-c2ccccc2)nc2cc(C(=O)NCc3ccco3)nn12` stands -17.4%.
Next, `CCCc1nn2c(N)c(/C=C3\C=Nc4ccccc43)c(=O)nc2s1`: -38%; `CS(=O)(=O)c1nsc2nc(=O)c(/C=C3\C=Nc4ccccc43)c(N)n12`: -69.9%.
Regarding `CCC(=O)Nc1ccc(C(=O)NCCCn2ccnc2)cc1`, the activity change, negative = inhibition came to 87.5%.
With `CCCC(=O)NC(c1ccc(N(C)C)cc1)c1ccc2cccnc2c1O` (stereo unspecified), the activity change, negative = inhibition came out at 268%.
Turning to `CC1=Nc2cccc3cccc(c23)N1C`, the activity change, negative = inhibition is -10.4%.
`Cc1nc(-c2cccc(N)c2)cs1`: the activity change, negative = inhibition is -3.17%.
Under `O=S(=O)(c1ccc(Cl)nc1)N1CCC(Cc2ccccc2)CC1` stands -5.04%.
